Consider 26 compounds from PubChem BioAssay.

The structures appear in SMILES notation.

The experiment deals with Follistatin-related protein 3 (Homo sapiens) (UniProt O95633). As to the kind of experiment: compounds binding follistatin-related protein 3 – biochemical, small-molecule microarray, 635 nm fluorescence, primary screen (AID 1105).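 Also: score merges emission near 667 nm and signal to noise per printed spot across three slides.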 The conditions noted are these: FSTL3 binding, higher = more signal.
Follistatin-related protein 3 (Homo sapiens), sequence (O95633 whole entry, looked up): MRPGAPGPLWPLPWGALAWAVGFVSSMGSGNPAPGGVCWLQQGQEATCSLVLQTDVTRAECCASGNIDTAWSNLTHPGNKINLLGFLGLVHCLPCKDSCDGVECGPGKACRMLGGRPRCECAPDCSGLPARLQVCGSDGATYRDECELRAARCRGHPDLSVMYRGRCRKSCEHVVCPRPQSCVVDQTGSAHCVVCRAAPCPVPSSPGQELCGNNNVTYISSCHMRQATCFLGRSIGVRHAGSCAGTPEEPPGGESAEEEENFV
`CCOC(=O)C[C@H]1[C@H](OC(=O)c2cc3ccccc3oc2=O)[C@@H](NC(=O)c2ccc3ccccc3n2)c2cc(OCCCO)ccc2N1C(=O)c1ccc2ccccc2n1` registered a composite z-score of 1.3.

For the compound `CN1C(=O)C2C=CC(C(O)C3CCCCC3)N(N(c3ccccc3)c3ccccc3)C2C1=O` (stereo unspecified), the composite z-score was -1.14.

With `COc1ccccc1CN1C(=O)c2ccccc2[C@@H](C(=O)NCC(C)C)[C@@H]1c1ccc(CO)cc1`, the composite z-score is 0.0144.

Regarding `COC(=O)[C@@]1(Cc2ccccc2)[C@H]2c3cc(C(=O)N(C)C)n(Cc4ccc(O)c(OC)c4)c3C[C@H]2CN1C(=O)c1ccccc1`, the composite z-score turned out to be 0.764.

In the case of `CCOC(=O)C[C@H]1[C@H](OC(=O)c2ccccc2-c2ccccc2)[C@@H](NC(=O)c2ccccc2)c2cc(OCCCO)ccc2N1C(=O)Cc1ccc(OC)cc1`, the composite z-score was -0.183.

`CCC[C@@H]1C[C@@]1(CCC)[C@@H](NC(=O)c1ccco1)c1ccc(Cl)cc1` yielded a composite z-score of -0.722.

In turn, `CN(C)CCCN1C(=O)[C@@]2(Cc3ccccc31)c1ccccc1C(=O)N(Cc1ccccc1)[C@H]2c1ccc(CO)cc1` gave a composite z-score of 0.408.

`O=C(NCc1ccccc1)[C@]1(Cc2ccccc2)N=C(c2ccc(OCCCO)cc2)O[C@@H]1c1ccccc1`: the composite z-score is -0.11.

For `O=C1c2ccccc2[C@](Cc2ccccc2I)(C(=O)NC2CC2)[C@H](c2ccc(CO)cc2)N1Cc1ccccc1Cl`, the composite z-score was 0.345.

As to `C=C(C(=O)CC[C@H](OC(=O)c1cccnc1)c1ccc(OCCO)cc1)C(C)C`, the composite z-score came to 0.721.

`COCCOC(=O)N1C(=O)[C@@]2(c3cc(C#CCCO)ccc31)[C@H](C(=O)N1CCc3cc(OC)c(OC)cc3C1)[C@H]1C(=O)O[C@H](c3ccccc3)[C@H](c3ccccc3)N1[C@@H]2c1ccc(OCCO)cc1` displayed a composite z-score of 1.4.

As to `C[N+](C)(C)CCCC[C@@H]1NC(=O)[C@H]2C[C@@H](C(=O)NCCCCCCN)[C@@H](c3cccc(OCCO)c3)N2C1=O`, the composite z-score turned out to be 1.28.

Compound `COC(=O)C(CC#Cc1ccc2c(c1)[C@]1(C(=O)N2)[C@H](c2ccc(O)cc2)N2[C@H](c3ccccc3)[C@H](c3ccccc3)OC(=O)[C@H]2[C@@H]1C(N)=O)C(=O)OC` came in with a composite z-score of -1.89.

Take `CN(C)C(=O)[C@@]1(CCC(=O)OC(C)(C)C)N=C(c2ccc(OCCCO)cc2)O[C@H]1c1ccccc1N=[N+]=[N-]`: the composite z-score worked out at 1.4.

`CCOC(=O)C[C@H]1[C@H](OC(=O)Cc2ccc3c(c2)OCO3)[C@@H](NC(=O)c2ccccc2)c2cc(OCCCO)ccc2N1C(=O)c1ccc2ccccc2n1` yielded a composite z-score of 0.0676.

As to `O=[N+]([O-])c1ccc(C[n+]2ccc(-c3ccc(CO)cc3)cc2)o1`, the composite z-score turned out to be 1.45.

`NC(=O)[C@H]1[C@@H]2C(=O)O[C@@H](c3ccccc3)[C@@H](c3ccccc3)N2[C@@H](c2ccc(O)cc2)[C@]12C(=O)Nc1ccc(C#CC3(O)CCCCCC3)cc12` came in with a composite z-score of 1.42.

The compound `CN(C)C(=O)[C@@]1(Cc2ccccc2N=[N+]=[N-])N=C(c2ccc(OCCCO)cc2)O[C@H]1c1ccccc1N=[N+]=[N-]` came in with a composite z-score of 0.347.

The compound `NC(=O)NCC#Cc1ccc2c(c1)[C@]1(C(=O)N2)[C@H](c2ccc(O)cc2)N2[C@H](c3ccccc3)[C@H](c3ccccc3)OC(=O)[C@H]2[C@@H]1C(N)=O` displayed a composite z-score of -0.934.

`NC(=O)NCC#Cc1ccc2c(c1)[C@]1(C(=O)N2)[C@H](c2ccc(OCCO)cc2)N2[C@H](c3ccccc3)[C@H](c3ccccc3)OC(=O)[C@H]2[C@@H]1C(=O)N1CCN(c2ncccn2)CC1` showed a composite z-score of 0.232.

Take `O=C1N(Cc2ccccc2)c2ccccc2[C@H]2OC(c3ccc(OCCCO)cc3)=N[C@@]12CCS(=O)(=O)c1ccccc1`: the composite z-score is 1.23.

Regarding `COCC(=C=CC[C@@H](O)c1ccccc1OCCO)C[C@@H](O)c1ccccn1`, the composite z-score was found to be 0.322.

For the compound `COc1ccc(C#Cc2ccc3c(c2)[C@]2(C(=O)N3)[C@H](c3ccc(OCCO)cc3)N3[C@H](c4ccccc4)[C@H](c4ccccc4)OC(=O)[C@H]3[C@@H]2C(=O)N2CCN(c3ncccn3)CC2)cc1`, the composite z-score is 0.602.

The compound `COc1ccc(C(=O)Nc2ccc3c(c2)[C@]2(O[C@@H](CCO)[C@H]([Si](C)(C)c4ccc(OC)cc4)[C@H]2C)C(=O)N3Cc2ccccc2)cc1` displayed a composite z-score of 0.393.

As for `CC(C)C[C@@H]1NC(=O)[C@@]23C(=O)N[C@@H](Cc4ccccc4)C2[C@H](C)[C@@]2(C)O[C@H]2C3/C=C/C/C=C\CNC(=O)[C@@H]2CCCN2C1=O` (stereo partly specified), the composite z-score came to 0.361.

Take `Cc1cc(C)c(C(O)C2C=CC3C(=O)N(c4ccccc4)C(=O)C3N2Nc2ccc([N+](=O)[O-])cc2)c(C)c1` (stereo unspecified): the composite z-score is 1.45.
